Compounds with a hit are over-represented: about 7.3% of the library has one in this group of screens.
FLuc counter = inhibits or activates purified firefly luciferase, miR-21 counter-screen. Potency, µM (highest dose often 57.5 µM), for the others: at the top dose activity change, negative = inhibition, actives largely listed as inhibitors. AID 588342. purified FLuc, Km substrates, luminescence inhibition. 360,000 compounds, 6.9% hits. P08659;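 note: plate controls were vehicle for no effect and reference inhibitor for full effect; nearly all actives have a fitted effect of over 55% in size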
Target sequence (P08659 whole entry, looked up): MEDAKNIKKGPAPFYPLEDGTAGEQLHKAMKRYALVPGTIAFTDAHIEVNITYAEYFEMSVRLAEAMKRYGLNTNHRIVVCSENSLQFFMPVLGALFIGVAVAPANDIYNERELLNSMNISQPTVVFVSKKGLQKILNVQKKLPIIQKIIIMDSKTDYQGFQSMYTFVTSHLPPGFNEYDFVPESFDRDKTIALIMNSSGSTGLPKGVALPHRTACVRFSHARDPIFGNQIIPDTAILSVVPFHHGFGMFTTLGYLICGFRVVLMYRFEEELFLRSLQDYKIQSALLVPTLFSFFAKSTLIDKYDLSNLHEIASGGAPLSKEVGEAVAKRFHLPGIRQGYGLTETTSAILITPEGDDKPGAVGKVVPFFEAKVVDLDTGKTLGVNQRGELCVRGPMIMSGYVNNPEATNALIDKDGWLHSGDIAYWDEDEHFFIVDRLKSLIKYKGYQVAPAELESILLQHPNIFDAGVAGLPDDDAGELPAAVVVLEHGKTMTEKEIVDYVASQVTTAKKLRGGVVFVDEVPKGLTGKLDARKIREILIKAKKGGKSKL
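Biochemical qHTS of compounds, final roughly 60 µM downward over six points, against 10 nM purified firefly luciferase using Km concentrations of substrates (10 uM D-luciferin, 10 uM ATP) in Tris acetate pH 7.5 buffer; luminescence output.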
ELG1 genotoxic = induces genotoxicity in HEK293T cells with luciferase-tagged ELG1. HEK293T ELG1-luciferase reporter, luminescence, 16 h. Potency, µM (top dose mostly 46 µM), without a hit: at the highest dose activity change, positive = activation, actives largely listed as activators. 330,000 compounds, 1.3% hits; note: % of control where 0% means no effect; nearly all actives have a fitted effect of over 60% in size
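Luminescence read-out: rising ELG1-luciferase signal, reflecting elevated ELG1 protein under genetic stress, flags genotoxic compounds. Cells were treated for 16 hr at 37 °C before ONE-Glo detection.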
NPC1 promoter act = activates the NPC1 promoter; Potency, µM (series often up to 9.22 µM), without a hit: top-dose activation, hits mostly activators; 320,000 compounds, 2.4% hits; Huh7 NPC1 promoter luciferase reporter, 24 h; note: % of control where 0% means no effect; nearly all actives have a fitted effect of over 60% in size
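Huh7 cells stably carrying NPC1 promoter–luciferase, plated in Opti-MEM with 10% FBS for 2 h, were exposed to compound in DMSO for 24 h at 37 °C; luciferase reagent was added for 10 min and luminescence read.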
Rab9 prom act = activates the Rab9 promoter | Huh7 Rab9 promoter-luciferase reporter, luminescence, 24 h | Potency, µM (doses to about 9.22 µM), inactives show at the top dose activation, negative = inhibition, hits mostly activators | 320,000 compounds, 2.8% hits | AID 485297; note: % of control where 0% means no effect; nearly all actives have a fitted effect of over 60% in size
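Luminescence from Amplite-detected luciferase (10 minutes, ambient) reports Rab9 promoter activation. Before that, stable Rab9-luciferase Huh7 cells (1500/well, reduced-serum OP-MEM I plus 10% FBS) were exposed to compound for 24 hours at 37C.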
SMN2 splice up = enhancers of SMN2 splice variant expression. HEK293 SMN2-luciferase splicing reporter, luminescence, 30-36 h. Potency, µM (highest dose often 46.1 µM), for the others: top-dose activity change, positive = activation, most hits filed as activators. 210,000 compounds, 2.8% hits. AID 1458; note: % of control where 0% means no effect; nearly all actives have a fitted effect of over 55% in size
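qHTS luciferase splicing reporter: luminescence rises when SMN2 exon 7 is included in transfected HEK293 cells. Compound exposure lasted 30-36 h at 37C, with 4.5 mM final sodium butyrate as control, followed by a ONE-Glo read.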
uPA generation = cell surface uPA generation inhibition | cell surface uPA generation assay, qHTS | AID 540303 | 330,000 compounds, 0.31% hits | Potency, µM (top dose mostly 38.3 µM), inactives show top-dose activity change, negative = inhibition, hits mostly inhibitors; active = well fitted inhibition curve with a large enough effect; inconclusive = small, poorly fitted or top-dose-only effect; inactive = no such curve, though single readings can be large or run the other way; tested in mouse RAW 264.7 cells; note: % is set by controls: 0 for no effect and ±100 for the full control effect; nearly all actives have a fitted effect of over 55% in size
Starred values were filed as active, the others as inactive; ? = inconclusive; . = no result shown; [ ] = dose if it differs, or a comment. Unless noted, calls come from the whole dose curve; as a rule, active = well fitted curve in the direction sought with a large enough effect; inconclusive = small, poorly fitted or top-dose-only effect, or another doubt; inactive = no such curve, though single readings can be large; an effect the other way counts as inactive or inconclusive. Potency is the fitted concentration of half-maximal effect.

SMILES	FLuc counter	ELG1 genotoxic	NPC1 promoter act	Rab9 prom act	SMN2 splice up	uPA generation
COc1ccccc1Cc1nc(-c2ccc(Br)o2)no1	19µM*	9%	16%	12%	8%	-5%
Cc1ccccc1NC(=O)C(Cc1ccccc1)N1Cc2ccccc2C1=O (configuration not stated)	4%	.	.	.	.	.
Cc1ccc(CSC2=Nc3ccccc3C3=NC(CC(=O)NCc4ccco4)C(=O)N23)cc1 (configuration not stated)	?	6%	9%	-4%	11µM*	-4%
CC(C)=C[C@H]1[C@@H](C(=O)Oc2ccccc2C(C)C)C1(C)C	.	.	.	.	-6%[9.22 µM]	.
CC(=O)Nc1ccc(Nc2nc3ccccc3n3cnnc23)cc1	?	5%	-3%	1%	.	6%
CCCCN(CC)CCCNC(=O)c1cn(CC)c2ccc(S(=O)(=O)N3CCOCC3)cc2c1=O	-5%	.	.	.	14%	.
CC(C)CN(C(=O)COC(=O)COc1ccc2c(c1)CCC2)c1c(N)n(Cc2ccccc2)c(=O)[nH]c1=O	0%	-3%	-1%	-6%	.	13%
N#Cc1ccccc1NC(=O)CSc1ncn[nH]1	1%	.	.	.	-21%	.
Cc1c(N=Cc2nc3ccccc3[nH]2)c(=O)n(-c2ccccc2)n1C	13µM*	0%	14%	8%	-35%	-1%
CC(C)(C)c1ccc(-c2noc(C(=O)NN)n2)cc1	?	1%	23%	18%	.	2%
Cc1[nH]c2ccccc2c1C(=O)COC(=O)C1CC(=O)N(Cc2ccccc2)C1 (configuration not stated)	11%	-1%	-1%	-8%	10%	2%
CCCc1cc(=O)[nH]c(SCC(=O)Nc2sc3c(c2C#N)CCC(C)C3)n1 (configuration not stated)	27µM*	3%	-3%	-2%	-17%	-3%
Cc1cc2c(NC(=O)Nc3ccc(C(C)(C)C)cc3)cccc2nn1	12µM*	-6%	-2%	-8%	.	-4%
Cc1ccc(C(=O)N/C(N)=N/c2nc3ccccc3o2)cc1	-15%	?	?	?	-27%	5%
C(=N\NC1=Nc2cccc3cccc1c23)/c1ccccc1	1.7µM*	?	4µM*	4.5µM*	4µM*	5%
Cc1ccc(OCCNc2cc(N3CCN(CCO)CC3)ccc2[N+](=O)[O-])cc1C	24µM*	-2%	0%	-5%	-4%	-8%
O=c1[nH]c2ccccc2cc1-c1nnn(-c2ccc(Cl)c(Cl)c2)n1	.	.	.	.	.	-13%
Cc1ccc(-c2nc(-c3ccccn3)no2)cc1Cl	0.13µM*	?	0.35µM*	0.32µM*	.	-11%
O=c1c(-c2ccc(F)cc2)nc2cnc(Nc3ccccc3)nc2n1Cc1cccs1	.	.	.	.	-6%	.
COc1ccccc1CN1CC2(CCN(C(=O)c3cccc(F)c3)CC2)C1	.	.	.	.	-5%	.
O=C(Nc1cccc(F)c1)Nc1ccccn1	13µM*	26%	3.2µM*	2.8µM*	23%	.
CN(C)S(=O)(=O)c1cccc(NC(=O)COC(=O)CCOc2ccccc2)c1	-19%	6%	-7%	7%	-12%	2%
CNS(=O)(=O)c1cccc(C(=O)OCC(=O)Nc2ccc(N3CCCCC3)cc2)c1	?	0%	4%	?	22%	-9%
Cc1ccc(-n2c(CCC(=O)O)ccc2-c2cccs2)cc1C	12µM*	2%	2%	-8%	-12%	1%
O=C(CCc1nc2ccccc2s1)NC1CCOC1=O (configuration not stated)	2%	0%	0%	5%	.	0%
SMILES	FLuc counter	ELG1 genotoxic	NPC1 promoter act	Rab9 prom act	SMN2 splice up	uPA generation
CCOC(=O)CNC(=O)N1CCCN(S(=O)(=O)c2ccc3c(ccn3CC)c2)CC1	-1%	.	.	.	.	.
Cc1ccc(-c2cc(-c3ccc(C)cc3O)[nH]n2)cc1	2.4µM*	?	0.71µM*	0.89µM*	.	13%
CCn1cc(C(=O)OCC(=O)Nc2cc(Cl)ccc2OC)c(=O)c2ccc(C)nc21	3%	.	.	.	-3%	.
O=C1C(C=NCc2ccncc2)=C(O)c2ccccc21	-15%	14%	0%	19%	11%	-3%
CCCCCn1nc(C)c(/C=N\NC(=O)c2cc(C)oc2C)c1C	19µM*	2%	13%	12%	5%	-12%
CCOc1ccc(NC(=O)c2nsc(Cl)c2Cl)cc1	4.8µM*	4.6µM*	2.2µM*	1.4µM*	.	-8%
CC(C)Oc1cccc(-c2cc(C(=O)N3CCN(c4ncccn4)CC3)c3ccccc3n2)c1	1.3µM*	-12%	24%	17%	29%	.
CC(=O)Nc1ccc(C2=NN(c3ccccc3)C(c3ccccc3)C2)cc1 (configuration not stated)	-13%	11%	15%	9%	.	-17%
C/C(=N\Nc1nc2ccccc2[nH]1)c1ccc(N2CCOCC2)cc1	1.1µM*	10%	4µM*	?	?	-18%
COc1ccc(NC(=O)Cn2cnc3ccc(S(=O)(=O)N4CCC(C)CC4)cc3c2=O)cc1OC	2%	.	.	.	-5%	.
Cc1ccc(C(=O)OCc2nnc(-c3ccc(Br)cc3)o2)cc1	?	1%	1%	-1%	-5%	0%
COc1ccc(NC(=O)c2ccc(N(C)S(C)(=O)=O)cc2)cc1OC	-10%[2.3 µM]	1%	8%	11%	16%	-18%
O=[N+]([O-])c1cccc(N=Cc2sc3ccccc3c2O)c1	?	?	26%	?	9%	.
c1ccc(Nc2ncnc3ccc(-c4cccnc4)cc23)cc1	.	.	.	.	-7%	.
CCCCN(CC)C(=O)Cn1cc2c(n1)-c1c(oc(C(=O)N3CCCC3)c1C)CC2	-11%	.	.	.	.	.
CCCCCn1c(CCNC(=O)c2cccc(C)c2)nc2ccccc21	5%	.	.	.	-16%	.
Cc1ccccc1-c1nnc(Cc2ccccc2)o1	11µM*	?	4µM*	4µM*	11µM*	-3%
CCOC(=O)c1cn[nH]c1NC(=S)Nc1ccc(OC)cc1	0.19µM*	?	0.28µM*	0.32µM*	.	-12%
Cc1nn(-c2ccccc2)c(Cl)c1/C=C/C(=O)c1ccccc1	3.8µM*	18µM*	-1%	0%	-18%	-6%
COc1cc(CCN2C(=O)c3cccc4cccc(c34)C2=O)c(S(=O)(=O)NCCO)cc1OC	13µM*	0%	3%	1%	.	-2%
COc1ccc2nc(NC(=O)c3cc(S(=O)(=O)N4CCOCC4)ccc3C)sc2c1	11µM*	-4%	2%	1%	-49%	-4%
O=C(Cc1n[nH]c(=O)c2ccccc12)OCC(=O)c1ccc(F)cc1	4%	0%	-2%	1%	.	1%
Cc1nn(-c2ccccc2)c(C)c1/C=N/NC(=O)CSc1nnc(SCc2ccccc2Cl)s1	6.7µM*	1%	?	26%	?	-3%

Bioassay records from PubChem.
